# PubChem BioAssay
# Calls of active or inactive are those of the source.
# What was measured:
# Albumin (Bos taurus) = Albumin (Bos taurus) (UniProt P02769); experiment: compounds binding labelled BSA control protein – biochemical, small-molecule microarray, Alexa647 label, 635/667 nm fluorescence, artefact control for SMM control protein annotation, profiling panel (AID 1118); conditions: BSA-A647 binding, fluorescence 635 nm, higher = more signal;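 note: score merges 667 nm emission intensity and signal-to-noise per printed compound spot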
# [1] = probe aXIP binding to arrayed compounds – biochemical, NeuroSMM set, 635/667 nm fluorescence, primary screen (AID 1119); conditions: small-molecule microarray, higher = more signal, called active from +8 up or from −8 down;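 note: probe is the protein aXip251-270 applied at 1 µg/mL to compound-printed slides; binding of probe to printed compounds measured as 667 nm fluorescence plus signal to noise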
# [2] = probe aNOTCH3 binding on compound microarray – biochemical, small-molecule microarray, 635/667 nm fluorescence, primary screen (AID 1120); conditions: higher = more signal;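 note: probe is a biotin-tagged antibody raised against NOTCH3 rather than NOTCH3 protein; score merges spot fluorescence near 667 nm with spot signal to noise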
# [3] = probe aNOTCH2 binding on compound microarray – biochemical, small-molecule microarray, 635/667 nm fluorescence, primary screen (AID 1121); conditions: higher = more signal;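 note: score merges feature fluorescence read at 667 nm with its signal to noise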
# [4] = target: Carbonic anhydrase 2 (Homo sapiens) (UniProt P00918); experiment: compounds binding carbonic anhydrase 2 – biochemical, small-molecule microarray, Alexa647-labelled CAII, profiling panel (AID 1122); conditions: CAII-A647 binding fluorescence, higher = more signal
# [5] = COS7 lysate on small-molecule microarray, probe aHis, 635 nm (AID 1123); conditions: COS7 cell lysate, fluorescence, higher = more signal;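 note: z-score combines 667nm fluorescence intensity with signal-to-noise per printed compound spot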
# [6] = probe aLAP1 signal on lysate-treated microarray – cell lysate, small-molecule microarray, COS7 lysate, primary screen (AID 1124); conditions: probe aLAP1, fluorescence, higher = more signal;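 note: lysate comes from COS7 cells expressing LAP1 and is applied at 0.3 µg/mL; score merges spot fluorescence near 667 nm with signal-to-noise over triplicate slides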
# Sam68 (KHDRBS1) = experiment: compounds binding KHDRBS1 protein – biochemical, small-molecule microarray, 635 nm fluorescence, primary screen (AID 1125); conditions: higher = more signal;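 note: score merges 667 nm channel intensity with signal to noise over triplicate slides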
# [7] = test system: Chordin-like protein 2 (CHRDL2); experiment: compounds binding chordin-like 2 – biochemical, small-molecule microarray, 635 nm fluorescence, primary screen (AID 1126); conditions: fluorescence 635 nm, higher = more signal;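 note: printed compound slides probed with Chrdl2 protein at 4 µg/mL for 1 h at 4 C; score merges 667 nm emission intensity with signal to noise over three replicate slides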
# [8] = target: Concanavalin-A (Canavalia ensiformis) (UniProt P02866); experiment: compounds binding concanavalin A lectin – biochemical, small-molecule microarray, Alexa647 label, 635 nm, artefact control for SMM control protein annotation, primary screen (AID 1127); conditions: ConA-A647 binding fluorescence, higher = more signal;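 note: z combines 667 nm emission intensity with signal-to-noise across three replicate slides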
# [9] = compounds binding Alexa647 anti-His antibody – biochemical, small-molecule microarray, 635 nm fluorescence, artefact control for SMM control protein annotation, primary screen (AID 1128); conditions: higher = more signal;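 note: score merges feature fluorescence with signal-to-noise for each printed compound spot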
# [10] = test system: Human papillomavirus type 1a E7 protein (residues 1-88); experiment: HPV1a E7 small-molecule binders, primary screen, biochemical, small-molecule microarray, residues 1-88, 635 nm (AID 1129); conditions: small-molecule microarray binding, fluorescence 635 nm; higher = more signal
# [11] = target: Focal adhesion kinase 1 (Homo sapiens) (UniProt Q05397); experiment: PTK2 protein binding on printed compound slides – biochemical, small-molecule microarray, 635/667 nm fluorescence, BSA, DTT, primary screen (AID 1130); conditions: 635 nm fluorescence, higher = more signal;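 note: composite of spot emission at 667 nm and signal to noise over triplicate slides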
# [12] = test system: Fibrinogen (Alexa647-labelled); experiment: Alexa647-fibrinogen binding to printed small molecules – biochemical, small-molecule microarray, 635/667 nm fluorescence, artefact control for SMM control-protein annotation, profiling panel (AID 1131); conditions: fibrinogen-A647 binding fluorescence, higher = more signal;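 note: z-score merges 667 nm fluorescence with per-spot signal-to-noise over triplicate slides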
# [13] = target: Follistatin (Homo sapiens) (UniProt P19883); experiment: FST protein binding to printed compounds – biochemical, small-molecule microarray, 635/667 nm fluorescence, primary screen (AID 1132); conditions: 635 nm fluorescence, higher = more signal
# [14] = target: Fibroblast growth factor 2 (Homo sapiens) (UniProt P09038); experiment: basic fibroblast growth factor binding to printed compounds – biochemical, small-molecule microarray, 635/667 nm fluorescence, primary screen (AID 1133); conditions: FGF2, fluorescence 635/667, higher = more signal
# [15] = JC-1 mitochondrial potential readout, lung cancer cells – cell-based, A549, JC-1 fluorescence, basal, 24 h, 100 nL, profiling panel (AID 1138); conditions: higher = more signal;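 note: A549 lung adenocarcinoma cells under basal conditions with no added stimulus; test concentration not given here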
# Lefty1 = Lefty1 protein binding to printed compounds – biochemical, small-molecule microarray, 635/667 nm fluorescence, primary screen (AID 1139); conditions: fluorescence 635/667, higher = more signal
# [16] = test system: wheat germ agglutinin (Triticum aestivum), Alexa647-labelled; experiment: Alexa647-WGA lectin binding to printed small molecules – biochemical, small-molecule microarray, 635/667 nm fluorescence, artefact control for SMM control-protein annotation, profiling panel (AID 1140); conditions: WGA-A647 binding, 635 nm fluorescence, higher = more signal;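 note: score merges 667 nm feature emission with signal to noise over triplicate slides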
# [17] = target: Luciferin 4-monooxygenase (Photinus pyralis) (UniProt P08659); experiment: inhibition of purified Photinus pyralis luciferase – biochemical, luminescence, purified enzyme, 2006 set, primary screen (AID 1141); conditions: purified firefly luciferase, SteadyGlo luminescence, 30 min; higher = more signal, called active from +8 up or from −8 down;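 note: cell-free assay with purified firefly luciferase at 100 ng per well in PBS; test concentration not given here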
# Luciferin 4-monooxygenase (Photinus pyralis), sequence (P08659 whole entry, looked up): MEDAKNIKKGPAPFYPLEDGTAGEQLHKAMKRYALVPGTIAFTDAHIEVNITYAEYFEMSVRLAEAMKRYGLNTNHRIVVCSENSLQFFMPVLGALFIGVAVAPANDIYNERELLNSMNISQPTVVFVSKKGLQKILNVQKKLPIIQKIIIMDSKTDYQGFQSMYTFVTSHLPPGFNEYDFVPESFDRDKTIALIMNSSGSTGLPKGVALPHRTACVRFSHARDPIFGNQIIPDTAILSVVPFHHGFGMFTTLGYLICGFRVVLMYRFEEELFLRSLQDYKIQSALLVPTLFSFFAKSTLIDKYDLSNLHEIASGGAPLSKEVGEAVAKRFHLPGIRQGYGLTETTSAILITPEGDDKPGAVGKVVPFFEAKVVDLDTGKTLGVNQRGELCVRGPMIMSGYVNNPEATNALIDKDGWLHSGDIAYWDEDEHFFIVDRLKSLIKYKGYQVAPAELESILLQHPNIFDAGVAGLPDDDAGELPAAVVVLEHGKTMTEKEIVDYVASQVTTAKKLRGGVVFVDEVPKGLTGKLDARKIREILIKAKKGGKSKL
# Concanavalin-A (Canavalia ensiformis), sequence (P02866 whole entry, looked up): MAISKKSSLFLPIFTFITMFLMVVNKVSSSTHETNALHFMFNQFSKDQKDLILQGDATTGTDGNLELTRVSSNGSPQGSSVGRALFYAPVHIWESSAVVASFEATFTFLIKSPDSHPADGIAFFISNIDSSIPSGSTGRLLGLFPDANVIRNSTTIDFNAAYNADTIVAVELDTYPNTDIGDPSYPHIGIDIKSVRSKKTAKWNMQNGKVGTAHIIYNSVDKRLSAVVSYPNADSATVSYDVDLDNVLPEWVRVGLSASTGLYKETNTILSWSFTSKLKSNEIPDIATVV
# Focal adhesion kinase 1 (Homo sapiens), sequence (Q05397 whole entry, looked up): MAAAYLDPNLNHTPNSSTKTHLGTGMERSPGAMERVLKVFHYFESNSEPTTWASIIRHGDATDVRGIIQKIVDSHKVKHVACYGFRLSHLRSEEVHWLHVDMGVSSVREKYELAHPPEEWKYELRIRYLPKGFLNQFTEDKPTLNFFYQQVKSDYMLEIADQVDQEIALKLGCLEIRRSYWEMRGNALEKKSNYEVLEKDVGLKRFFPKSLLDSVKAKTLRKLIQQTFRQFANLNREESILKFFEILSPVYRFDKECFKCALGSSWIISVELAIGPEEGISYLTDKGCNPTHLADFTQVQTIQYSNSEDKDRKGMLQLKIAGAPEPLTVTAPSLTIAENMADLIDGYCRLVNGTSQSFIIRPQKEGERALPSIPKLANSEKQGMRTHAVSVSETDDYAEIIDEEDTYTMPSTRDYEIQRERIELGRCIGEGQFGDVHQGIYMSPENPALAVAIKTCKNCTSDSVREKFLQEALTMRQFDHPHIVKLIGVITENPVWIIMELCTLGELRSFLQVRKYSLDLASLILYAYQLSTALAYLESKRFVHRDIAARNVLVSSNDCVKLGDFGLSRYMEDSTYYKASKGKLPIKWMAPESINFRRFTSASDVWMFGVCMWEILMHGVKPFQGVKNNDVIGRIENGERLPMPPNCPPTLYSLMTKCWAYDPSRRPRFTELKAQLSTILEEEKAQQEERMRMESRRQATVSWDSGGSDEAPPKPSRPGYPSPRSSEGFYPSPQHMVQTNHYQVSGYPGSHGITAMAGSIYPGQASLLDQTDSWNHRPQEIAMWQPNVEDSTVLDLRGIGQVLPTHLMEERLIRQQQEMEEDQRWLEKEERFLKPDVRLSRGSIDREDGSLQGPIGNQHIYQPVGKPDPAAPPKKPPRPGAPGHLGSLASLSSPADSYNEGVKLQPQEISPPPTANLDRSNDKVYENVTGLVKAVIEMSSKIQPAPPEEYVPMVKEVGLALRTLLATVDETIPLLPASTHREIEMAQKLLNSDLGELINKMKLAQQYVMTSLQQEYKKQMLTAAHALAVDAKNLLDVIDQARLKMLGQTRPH
# Fibroblast growth factor 2 (Homo sapiens), sequence (P09038 whole entry, looked up): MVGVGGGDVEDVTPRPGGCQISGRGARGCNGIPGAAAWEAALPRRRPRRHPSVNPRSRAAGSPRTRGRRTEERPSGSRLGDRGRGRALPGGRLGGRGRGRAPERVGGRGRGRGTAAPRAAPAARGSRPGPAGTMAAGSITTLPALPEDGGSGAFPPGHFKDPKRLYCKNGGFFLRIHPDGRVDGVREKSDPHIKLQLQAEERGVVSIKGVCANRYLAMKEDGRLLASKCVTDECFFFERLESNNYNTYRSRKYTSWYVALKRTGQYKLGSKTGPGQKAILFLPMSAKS
# Follistatin (Homo sapiens), sequence (P19883 whole entry, looked up): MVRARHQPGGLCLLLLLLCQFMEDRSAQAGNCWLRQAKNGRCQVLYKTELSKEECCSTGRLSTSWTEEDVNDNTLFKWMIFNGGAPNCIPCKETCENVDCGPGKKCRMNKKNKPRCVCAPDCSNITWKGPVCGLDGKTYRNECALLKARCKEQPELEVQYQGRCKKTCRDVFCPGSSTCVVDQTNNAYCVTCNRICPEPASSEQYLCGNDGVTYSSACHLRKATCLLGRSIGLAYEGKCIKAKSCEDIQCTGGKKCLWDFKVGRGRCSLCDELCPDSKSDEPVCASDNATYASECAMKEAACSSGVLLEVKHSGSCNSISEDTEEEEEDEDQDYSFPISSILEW
# Albumin (Bos taurus), sequence (P02769 whole entry, looked up): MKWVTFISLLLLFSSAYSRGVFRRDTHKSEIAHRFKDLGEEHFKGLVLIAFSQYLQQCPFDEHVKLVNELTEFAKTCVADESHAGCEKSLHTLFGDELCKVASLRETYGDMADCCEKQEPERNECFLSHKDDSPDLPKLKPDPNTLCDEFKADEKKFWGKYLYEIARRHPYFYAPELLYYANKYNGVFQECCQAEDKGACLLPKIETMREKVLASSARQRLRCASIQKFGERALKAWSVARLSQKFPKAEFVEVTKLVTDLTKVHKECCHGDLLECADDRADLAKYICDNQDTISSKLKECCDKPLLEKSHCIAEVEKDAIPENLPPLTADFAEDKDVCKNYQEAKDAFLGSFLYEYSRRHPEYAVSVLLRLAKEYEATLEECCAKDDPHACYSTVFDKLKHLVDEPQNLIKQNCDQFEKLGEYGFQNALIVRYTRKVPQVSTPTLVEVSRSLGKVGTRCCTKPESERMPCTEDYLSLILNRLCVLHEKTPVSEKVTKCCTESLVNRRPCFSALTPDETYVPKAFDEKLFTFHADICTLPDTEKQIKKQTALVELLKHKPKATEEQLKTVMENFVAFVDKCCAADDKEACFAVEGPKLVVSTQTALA
SMILES,composite z-score (Albumin (Bos taurus)),composite Z-score [1],composite z-score [2],composite z-score [3],composite z-score [4],composite z-score [5],composite z-score [6],composite z-score (Sam68 (KHDRBS1)),composite z-score [7],composite z-score [8],composite z-score [9],composite z-score [10],composite z-score [11],composite z-score [12],composite z-score [13],composite z-score [14],z-score [15],composite z-score (Lefty1),composite z-score [16],z-score [17]
C[C@]1(C(=O)O)c2ccccc2C(=O)N(Cc2cc(F)cc(C(F)(F)F)c2)[C@H]1c1ccc(CO)cc1,0.286,-0.228 (inactive),-0.0126,-0.182,0.677,1.6,-0.276,0.0491,0.447,0.255,0.201,0.349,0.263,0.955,0.88,0.299,-1.06,0.956,0.0471,0.759 (inactive)
C[C@@H]1ON(c2ccc(I)cc2)[C@H](c2cccc(NC(=O)OCC3c4ccccc4-c4ccccc43)c2)[C@H]1C(=O)N1C(=O)OC[C@H]1Cc1ccccc1,-0.0188,-0.222 (inactive),0.0276,-0.126,0.456,0.367,0.111,0.668,0.926,1.01,0.296,0.506,-0.0828,0.544,0.566,0.249,1.37,0.593,0.334,-1.24 (inactive)
CCCNC(=O)[C@@]1(Sc2ccc(C)cc2)CC(=O)N(Cc2ccccc2Cl)[C@@H]1c1ccc(CO)cc1I,-0.266,-0.588 (inactive),0.965,-0.0836,0.529,0.649,-0.0685,-0.169,-1.56,0.0737,0.977,-0.157,0.313,0.22,-0.328,-1.08,0.685,-0.896,0.202,0.718 (inactive)
O=C1O[C@H](Cc2ccccc2)[C@@H]2[C@H]3C=CCCC=C3CN2[C@H]1Cc1ccc(O)cc1,-0.314,-0.263 (inactive),0.0208,-0.122,0.746,-0.265,-0.256,-1.09,-0.278,-0.211,1.38,-1.36,0.203,-2.73,0.16,-0.579,-0.653,0.262,0.778,-0.992 (inactive)
COC(=O)[C@@]1(Cc2ccccc2)[C@H]2c3cc(C(=O)N(C)C)n(Cc4ccc(S(C)(=O)=O)cc4)c3C[C@H]2CN1C(=O)c1ccccc1,1.13,-0.368 (inactive),0.364,0.199,0.647,2.9,0.722,0.296,-0.755,1.08,3.21,0.884,1.31,0.989,-0.0741,-0.277,-0.699,-0.367,1.13,1.6 (inactive)
CN(C)CCCC[C@@H]1NC(=O)[C@@H]2C[C@H](C(=O)NCCCCCCNC(=O)CS)[C@H](c3ccc(O)cc3)N2C1=O,-0.868,0.0804 (inactive),-0.0682,-0.112,0.538,1.06,0.338,0.952,1.15,1.08,2.26,0.91,0.335,0.767,1.31,1.87,-0.15,1.38,-0.204,-0.25 (inactive)
CC(C)(C)N1CC=CC23O[C@@H]4/C=C\CCCOC(=O)C4[C@H]2C(=O)N(CCCCCO)[C@@H]3C1=O (stereo not given in full),-1.58,0.794 (inactive),-0.349,-0.126,0.941,-0.584,0.566,-0.484,-1.46,-1.46,-1.23,-0.75,-0.716,-0.865,-1.06,-0.594,-0.137,-1.4,-0.408,0.215 (inactive)
O=C(NCCN1CCOCC1)[C@@H]1c2ccccc2C(=O)N(Cc2ccc(OC(F)(F)F)cc2)[C@H]1c1ccc(CO)cc1,0.816,-0.265 (inactive),-0.0976,-0.0429,0.761,1.64,-0.195,0.686,-1.49,-0.159,1.97,0.292,0.022,-0.419,0.0596,-1.23,2.22,-0.332,-0.109,-0.408 (inactive)
CN(C)CCCNC(=O)[C@@]1(C)c2ccccc2C(=O)N(Cc2ccc(OC(F)(F)F)cc2)[C@H]1c1ccc(CO)cc1,0.548,0.0333 (inactive),-0.139,-0.0357,0.706,1.83,1.03,0.0786,-0.616,-0.451,0.117,0.365,0.37,0.294,0.948,0.389,-0.664,-0.425,0.668,0.14 (inactive)
C=CCNC(=O)[C@@H]1[C@H]2C(=O)O[C@H](c3ccccc3)[C@H](c3ccccc3)N2[C@H](c2ccc(OCCO)cc2)[C@@]12C(=O)Nc1ccc(C#CC3(O)CCCCCC3)cc12,0.692,-0.058 (inactive),0.13,-0.11,0.42,1.86,0.637,1.3,0.253,1.19,2.64,1.18,0.245,0.891,1.34,0.755,-1.21,0.497,1.04,-0.467 (inactive)
COc1ccc([Si](C)(C)[C@H]2[C@H](CCO)O[C@@]3(C(=O)N(Cc4cccc(N5C(=O)c6ccccc6Oc6ccccc65)c4)c4ccccc43)[C@@H]2C)cc1,0.446,0.142 (inactive),-0.0647,-0.147,0.287,0.575,0.755,0.499,-0.122,0.843,0.551,0.838,-0.065,0.327,-0.424,0.649,0.302,-0.351,0.805,0.0939 (inactive)
